From PubChem BioAssay (EPA / NIEHS) come the findings set out here.

Read-out in experiment [1]: Pyruvate Dehydrogenase Kinase 4 (PDK4), PDK4 (gene 5166)
The experiment can be described thus: LTEA_HepaRG_PDK4: Life Technologies and Expression Analysis (LTEA) Assay for Pyruvate Dehydrogenase Kinase 4 (PDK4) using HepaRG (AID 2283525). The following applies: mRNA level, 48 h; actives raise or lower the signal. The essentials: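 In this multiplexed human HepaRG expression assay, cells are treated 48 h with test chemicals across an eight-point range starting at 100 uM. PDK4 mRNA changes, normalized to ACTB/GAPDH/POLR2A, are fitted in both directions relative to vehicle.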

Read-out in experiment [2]: NAD(P)H dehydrogenase [quinone] 1 (NQO1), NQO1 (gene 1728)
Kind of experiment: LTEA_HepaRG_NQO1: Life Technologies and Expression Analysis (LTEA) Assay for NAD(P)H dehydrogenase [quinone] 1 (NQO1) using HepaRG (AID 2283526). The following applies: mRNA level, 48 h; actives raise or lower the signal. In outline:
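Differentiated HepaRG cells, plated 48 h and then switched to serum-free induction medium, were exposed in duplicate for 48 h to 8-point half-log concentrations up to 100 uM in 0.5% DMSO. mRNA measured by qRT-PCR, normalized to ACTB, GAPDH, POLR2A; bidirectional fit versus DMSO.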

Read-out in experiment [3]: Nuclear factor erythroid 2-related factor 2 (Homo sapiens) (UniProt Q16236)
Kind of experiment: LTEA_HepaRG_NFE2L2: Life Technologies and Expression Analysis (LTEA) Assay for Nuclear factor erythroid 2-related factor 2 (NFE2L2) Transcription Factor using HepaRG (AID 2283527).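 Note: TaqMan qRT-PCR transcript level normalised to ACTB GAPDH and POLR2A housekeeping genes.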 To be noted: mRNA level, 48 h; actives raise or lower the signal. In outline: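 Transcript level of NFE2L2 is the read-out, measured by microfluidic TaqMan qRT-PCR and normalized to three housekeeping genes. Human HepaRG cultures received test chemical for 48 h at up to 100 uM in half-log steps. Gain or loss of signal is fitted relative to 0.5% DMSO.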

Read-out in experiment [4]: succinate dehydrogenase complex iron sulfur subunit B (SDHB), SDHB (gene 6390)
The experiment can be described thus: LTEA_HepaRG_SDHB: Life Technologies and Expression Analysis (LTEA) Assay for succinate dehydrogenase complex iron sulfur subunit B (SDHB) using HepaRG (AID 2283528). The following applies: mRNA level, 48 h; actives raise or lower the signal. In outline: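 HepaRG, 48 h exposure, 8-pt half-log series from 100 uM in 0.5% DMSO, duplicates. Readout: SDHB mRNA by Fluidigm qRT-PCR vs housekeeping genes; bidirectional fit relative to DMSO.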

Read-out in experiment [5]: Signal transducer and activator of transcription 3 (Homo sapiens) (UniProt P40763)
Kind of experiment: LTEA_HepaRG_STAT3: Life Technologies and Expression Analysis (LTEA) Assay for Signal transducer and activator of transcription (STAT3) using HepaRG (AID 2283529). To be noted: mRNA level, 48 h; actives raise or lower the signal. The essentials:
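Read-out is STAT3 mRNA level by qRT-PCR, normalized to three housekeeping genes, in human HepaRG liver cells treated for 48 h. Concentrations ran from 100 uM downward in half-log steps; curves were fitted for gain or loss relative to 0.5% DMSO.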

Read-out in experiment [6]: solute carrier (SLCO1B1), SLCO1B1 (gene 10599)
The experiment can be described thus: LTEA_HepaRG_SLCO1B1: Life Technologies and Expression Analysis (LTEA) Assay for solute carrier (SLCO1B1) using HepaRG (AID 2283530). The following applies: mRNA level, 48 h; actives raise or lower the signal. The essentials: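 Human HepaRG cultures treated for 48 h with an eight-concentration half-log series topping at 100 uM; SLCO1B1 measured by qRT-PCR and fitted bidirectionally relative to DMSO.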

Read-out in experiment [7]: sulfotransferase 2A1 (SULT2A1), SULT2A1 (gene 6822)
Kind of experiment: LTEA_HepaRG_SULT2A1: Life Technologies and Expression Analysis (LTEA) Assay for sulfotransferase 2A1 (SULT2A1) using HepaRG (AID 2283531). The following applies: mRNA level, 48 h; actives raise or lower the signal. In outline: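 Gene-expression endpoint in a human liver cell line: SULT2A1 mRNA change after 48 h chemical treatment, curves fitted in both directions relative to 0.5% DMSO vehicle. Concentrations spanned eight half-log steps from 100 uM.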

Read-out in experiment [8]: Transforming Growth Factor (TGFA), TGFA (gene 7039)
Kind of experiment: LTEA_HepaRG_TGFA: Life Technologies and Expression Analysis (LTEA) Assay for Transforming Growth Factor (TGFA) using HepaRG (AID 2283532). The following applies: mRNA level, 48 h; actives raise or lower the signal. The essentials: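 HepaRG (human liver line), 48 h exposure, 8 conc. half-log down from 100 uM, 0.5% DMSO vehicle, duplicates; serum-free induction medium. TGFA mRNA by TaqMan qRT-PCR, ACTB/GAPDH/POLR2A normalization; gain/loss fit vs DMSO.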

Read-out in experiment [9]: Transforming Growth Factor (TGFB1), TGFB1 (gene 7040)
Kind of experiment: LTEA_HepaRG_TGFB1: Life Technologies and Expression Analysis (LTEA) Assay for Transforming Growth Factor (TGFB1) Transporter using HepaRG (AID 2283533). The following applies: mRNA level, 48 h; actives raise or lower the signal. In outline: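 Eight-point concentration-response (max 100 uM, half-log) in HepaRG under serum-free induction conditions, 48 h. TGFB1 mRNA by qRT-PCR, housekeeping-normalized.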

Read-out in a further experiment: TIMP1, TIMP1 (gene 7076)
Kind of experiment: LTEA_HepaRG_TIMP1: Life Technologies and Expression Analysis (LTEA) Assay for TIMP1 using HepaRG (AID 2283534). The following applies: mRNA level, 48 h; actives raise or lower the signal. In outline: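 TIMP1 induction or repression in HepaRG cells after 48 h chemical exposure (eight concentrations, highest 100 uM), assessed by normalized qRT-PCR with bidirectional fitting to DMSO controls.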

Read-out in experiment [10]: Tumor necrosis factor receptor 1 (TNFRSF1A), TNFRSF1A (gene 7132)
Kind of experiment: LTEA_HepaRG_TNFRSF1A: Life Technologies and Expression Analysis (LTEA) Assay for Tumor necrosis factor receptor 1 (TNFRSF1A) using HepaRG (AID 2283535). To be noted: mRNA level, 48 h; actives raise or lower the signal. The essentials: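 Assay uses 48 h chemical treatment of differentiated HepaRG monolayers, tested in duplicate at eight concentrations from 100 uM downward in 0.5% DMSO. mRNA is normalized to ACTB, GAPDH and POLR2A, with induction or suppression fitted relative to vehicle.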

Read-out in experiment [11]: Thyroid Hormone Responsive (THRSP), THRSP (gene 7069)
Kind of experiment: LTEA_HepaRG_THRSP: Life Technologies and Expression Analysis (LTEA) Assay for Thyroid Hormone Responsive (THRSP) using HepaRG (AID 2283536). To be noted: mRNA level, 48 h; actives raise or lower the signal. In outline: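 mRNA induction or loss relative to 0.5% DMSO vehicle was fitted bidirectionally across an eight-point curve whose highest exposure was 100 uM. Human HepaRG liver cells received chemicals in duplicate over 48 h before RNA extraction.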

Read-out in experiment [12]: UDP glucuronosyltransferase (UGT1A1), UGT1A1 (gene 54658)
Kind of experiment: LTEA_HepaRG_UGT1A1: Life Technologies and Expression Analysis (LTEA) Assay for UDP glucuronosyltransferase (UGT1A1) using HepaRG (AID 2283538). The following applies: mRNA level, 48 h; actives raise or lower the signal. In outline: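 Differentiated human HepaRG cells in serum-free induction medium were exposed in duplicate for 48 h to eight half-log concentrations up to 100 uM in 0.5% DMSO. UGT1A1 mRNA was quantified by TaqMan qRT-PCR, normalized to ACTB, GAPDH and POLR2A, and fitted bidirectionally against DMSO.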

Read-out in experiment [13]: UDP glucuronosyltransferase (UGT1A6), UGT1A6 (gene 54578)
The experiment can be described thus: LTEA_HepaRG_UGT1A6: Life Technologies and Expression Analysis (LTEA) Assay for UDP glucuronosyltransferase (UGT1A6) using HepaRG (AID 2283539). To be noted: mRNA level, 48 h; actives raise or lower the signal. In outline:
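Measures mRNA change in HepaRG hepatic cells exposed 48 h to chemicals (eight-point, maximum 100 uM, 0.5% DMSO vehicle) in serum-free induction medium. Expression normalized to endogenous controls; DMSO served as negative control and baseline.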

Read-out in experiment [14]: X-box binding protein 1 (XBP1), XBP1 (gene 7494)
Kind of experiment: LTEA_HepaRG_XBP1: Life Technologies and Expression Analysis (LTEA) Assay for X-box binding protein 1 (XBP1) using HepaRG (AID 2283540). To be noted: mRNA level, 48 h; actives raise or lower the signal. The essentials: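 Eight concentrations (half-log, highest 100 uM, 0.5% DMSO) tested in duplicate on HepaRG cells over 48 h in serum-free induction medium; qRT-PCR of XBP1 normalised to ACTB, GAPDH, POLR2A.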

The nature of experiment [15]: TOX21_p53_BLA_p2_viability: Viability Assessment in the Tox21 HCT-116 p53 Agonism Beta-lactamase Assay, Phase 2 (AID 2283591; active = hit-call score of the fitted dose curve at least 0.9, where 1 is the maximum;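 note: compound exposure lasted 16 h at 37 °C; actives lower the ATP signal meaning cytotoxicity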). In outline:
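Cytotoxicity readout: CellTiter-Glo ATP luminescence, 30 min at room temperature, after the beta-lactamase read. Cells were HCT116 exposed 16 h at 37C to compounds pin-transferred at 217-fold dilution from DMSO stocks.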

For experiment [16], the target named is Cellular tumor antigen p53 (Homo sapiens) (UniProt P04637). Kind of experiment: TOX21_p53_BLA_p2_ratio: Tox21 HCT-116 p53 Agonism Beta-lactamase Assay, Ratio, Phase 2 (AID 2283592; active = hit-call score of the fitted dose curve at least 0.9, where 1 is the maximum). In outline:
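Human colon HCT116 cells with an inducible p53 beta-lactamase reporter are exposed to test chemicals for 16 h at 37C. Reporter induction is read as the 460/530 nm emission ratio after CCF4-AM loading, normalized to DMSO.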

Read-out in experiment [17]: Cellular tumor antigen p53 (Homo sapiens) (UniProt P04637)
The experiment can be described thus: LTEA_HepaRG_TP53: Life Technologies and Expression Analysis (LTEA) Assay for Tumor Protein P53 (TP53) using HepaRG (AID 2283537). To be noted: mRNA level, 48 h; actives raise or lower the signal. The essentials:
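HepaRG, 48 h exposure, top 100 uM, half-log 8-point, 0.5% DMSO vehicle, duplicates. Read: TP53 mRNA by TaqMan qRT-PCR, normalised to ACTB/GAPDH/POLR2A; bidirectional fit vs DMSO.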

The nature of experiment [18]: LTEA_HepaRG_LDH_cytotoxicity: Cytotoxicity Assessment in the Life Technologies and Expression Analysis (LTEA) Assay (AID 2283563; active = hit-call score of the fitted dose curve at least 0.9, where 1 is the maximum). The essentials: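 Spent-medium LDH after 48 h chemical exposure of HepaRG cells in serum-free induction medium; eight concentrations, half-log dilutions from 100 uM, duplicate wells, fitted upward relative to 0.5% DMSO.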

One may read the AC50 as the concentration giving half of the maximal activity seen.

Records with an inconclusive call do not appear. Active and inactive are the calls of the source. Rule for the calls, unless noted: active = hit-call score of the fitted dose curve at least 0.9, where 1 is the maximum; inactive = score below 0.9.

Sequence of Cellular tumor antigen p53 (Homo sapiens) (P04637 whole entry, looked up): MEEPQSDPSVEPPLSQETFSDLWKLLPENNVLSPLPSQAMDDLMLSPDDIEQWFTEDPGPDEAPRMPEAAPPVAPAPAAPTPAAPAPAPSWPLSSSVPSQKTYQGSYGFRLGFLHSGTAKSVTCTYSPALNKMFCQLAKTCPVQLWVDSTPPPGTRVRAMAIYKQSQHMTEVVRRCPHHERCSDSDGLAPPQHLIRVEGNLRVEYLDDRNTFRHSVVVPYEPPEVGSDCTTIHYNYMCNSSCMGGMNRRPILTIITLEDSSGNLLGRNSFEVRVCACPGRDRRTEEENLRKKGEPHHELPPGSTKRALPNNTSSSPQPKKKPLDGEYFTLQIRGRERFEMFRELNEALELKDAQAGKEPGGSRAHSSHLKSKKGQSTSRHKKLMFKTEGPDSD
Sequence of Signal transducer and activator of transcription 3 (Homo sapiens) (P40763 whole entry, looked up): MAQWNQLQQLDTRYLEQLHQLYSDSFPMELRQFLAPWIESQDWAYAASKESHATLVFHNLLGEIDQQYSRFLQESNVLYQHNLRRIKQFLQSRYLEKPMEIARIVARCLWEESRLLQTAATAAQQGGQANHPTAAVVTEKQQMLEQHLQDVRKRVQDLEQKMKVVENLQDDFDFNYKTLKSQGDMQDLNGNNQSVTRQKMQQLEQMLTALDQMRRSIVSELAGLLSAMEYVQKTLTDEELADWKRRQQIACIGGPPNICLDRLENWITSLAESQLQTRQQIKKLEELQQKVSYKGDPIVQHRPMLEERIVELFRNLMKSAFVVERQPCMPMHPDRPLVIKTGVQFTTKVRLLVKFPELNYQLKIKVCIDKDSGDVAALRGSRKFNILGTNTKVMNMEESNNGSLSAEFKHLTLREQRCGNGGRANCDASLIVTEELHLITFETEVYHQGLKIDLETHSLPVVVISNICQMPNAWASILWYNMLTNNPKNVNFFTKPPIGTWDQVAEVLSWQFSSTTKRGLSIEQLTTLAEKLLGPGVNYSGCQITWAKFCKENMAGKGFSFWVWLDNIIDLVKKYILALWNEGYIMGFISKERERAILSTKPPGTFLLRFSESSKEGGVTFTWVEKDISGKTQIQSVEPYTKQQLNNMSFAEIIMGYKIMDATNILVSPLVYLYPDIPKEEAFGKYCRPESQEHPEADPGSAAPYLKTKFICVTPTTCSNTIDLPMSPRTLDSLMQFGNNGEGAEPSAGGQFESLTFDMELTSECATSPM
Sequence of Nuclear factor erythroid 2-related factor 2 (Homo sapiens) (Q16236 whole entry, looked up): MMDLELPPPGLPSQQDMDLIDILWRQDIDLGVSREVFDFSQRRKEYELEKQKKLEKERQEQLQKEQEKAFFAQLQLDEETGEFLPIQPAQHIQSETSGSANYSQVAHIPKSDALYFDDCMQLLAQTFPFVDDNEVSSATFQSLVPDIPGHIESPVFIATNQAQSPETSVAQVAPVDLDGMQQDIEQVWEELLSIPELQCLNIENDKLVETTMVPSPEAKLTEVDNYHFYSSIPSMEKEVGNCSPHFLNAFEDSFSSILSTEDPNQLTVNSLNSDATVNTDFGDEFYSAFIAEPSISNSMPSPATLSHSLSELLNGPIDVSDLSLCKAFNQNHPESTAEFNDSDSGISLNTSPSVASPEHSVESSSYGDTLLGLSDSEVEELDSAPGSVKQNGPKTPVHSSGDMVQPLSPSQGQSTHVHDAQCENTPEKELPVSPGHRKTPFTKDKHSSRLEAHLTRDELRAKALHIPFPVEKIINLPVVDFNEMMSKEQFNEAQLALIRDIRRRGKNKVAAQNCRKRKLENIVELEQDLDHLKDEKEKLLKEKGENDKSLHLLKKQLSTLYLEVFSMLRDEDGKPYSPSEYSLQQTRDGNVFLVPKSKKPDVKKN

Take `O=NN(c1ccccc1)c1ccccc1`: the compound was classed as inactive in [1], in experiment [2], in experiment [3], in [4], in experiment [5] and in experiment [6]. The outcome in experiment [7] was “inactive”; in experiment [8], “inactive”; in experiment [9] it was “inactive”; in the experiment with TIMP1, TIMP1 (gene 7076), “inactive”; in experiment [11] it was “inactive”; in experiment [12] it was “inactive”. Further, the result in [13], in experiment [14], in experiment [15] and in experiment [16] was inactive. Besides, the AC50 in [10] is 80.2 µM (active).
Turning to `Oc1ccc(Cl)cc1Cl`, the outcome in experiment [2], in [3], in experiment [4], in [5], in experiment [6] and in experiment [7] was inactive. Besides, the outcome in [8] is “inactive”; in [9], “inactive”; in the experiment with TIMP1, TIMP1 (gene 7076), “inactive”; in experiment [10], “inactive”; in experiment [11] it was “inactive”; in experiment [17], “inactive”. Further, the result in experiment [12], in experiment [13], in experiment [14], in experiment [18], in [15] and in experiment [16] was inactive.
`O=C(N[C@H]1CN2CCC1CC2)c1cc2ccoc2cn1`: the result in experiment [1], in [2], in experiment [3], in experiment [4], in experiment [5] and in experiment [6] was inactive. Besides, the outcome was “inactive” in experiment [7]; “inactive” in [8]; “inactive” in experiment [9]; “inactive” with TIMP1, TIMP1 (gene 7076); “inactive” in experiment [10]; “inactive” in experiment [11]. Also, the outcome in experiment [17], in [12], in experiment [13], in [14], in experiment [18] and in experiment [15] was inactive. Moreover, in experiment [16], the result was inactive.
